This is an account of results in ChEMBL document CHEMBL4888484, “Replenishing the malaria drug discovery pipeline: Screening and hit evaluation of the MMV Hit Generation Library 1 (HGL1) against asexual blood stage Plasmodium falciparum ,using a nano luciferase reporter read-out” (2022).

Among all 150,000 compounds or so, about 540 (0.36%) showed an effect of 50% or more. The full list was thinned out, with strong results kept by preference.

The experiment relates to Plasmodium falciparum. In words: Primary screen in NF54 nanoGlo assay, in single point, at 2uM, 72h; a lower Z score goes with more inhibition. In kind it is functional, Erythrocyte. The conditions noted are these: timepoint 72 hour.
With `O=C(c1cnn(Cc2ccccc2)c1)N1CCC[C@@H]1CO`, the “% Inhibition” value is 5% and the Z score stood at -0.66.
The matching figures for `CN1CCCC[C@@H]1CNC(=O)c1ccc2nc(-c3ccc(F)cc3)cn2c1`: -5% and 0.91.
`CC1CCCC(C)N1S(=O)(=O)c1ccc(NC(=O)CCC(=O)c2ccc3c(c2)OCCO3)cc1` (stereo not given): the “% Inhibition” value stood at -4% and the Z score is 0.64.
The matching figures for `O=C(c1cccc(C(=O)N2CCN(C(c3ccccc3)c3ccccc3)CC2)c1)N1CCN(C(c2ccccc2)c2ccccc2)CC1`: 54% and -11.5.
`Cc1ccsc1C(=O)NCCNc1ncccn1`: the “% Inhibition” value was -7% and the Z score is 0.93.
In the same order, the values of `Cc1nc(N2CCCC2)nc(C)c1NC(=O)c1cccc(F)c1` are -5% and 0.84.
The matching figures for `CC(=O)Nc1ccccc1CN(Cc1ccc(F)cc1F)C1CC1`: 9% and -0.85.
Regarding `Nc1ncc(C(=O)N2CCC3(CCCC3)C2)s1`, the “% Inhibition” value is 6% and the Z score is -0.8.
In the same order, the values of `Cc1cc(C(=O)N2CCC[C@H](C(=O)c3ccc4c5c(cccc35)CC4)C2)nc(N)n1` are -4% and 0.45.
Regarding `CC[n+]1c(/C=C/N(C)c2ccccc2)oc2ccccc21`, the “% Inhibition” value is reported as 80% and the Z score is given as -10.29.
The matching figures for `COc1ccc(-c2ccnc(N[C@H]3CCN(C4CCOCC4)C3=O)n2)cc1`: -13% and 2.48.
For the compound `CN1CCC(N2CCN(Cc3ccc4cc(O)ccc4c3)CC2)CC1`, the “% Inhibition” value is reported as 90% and the Z score is -8.27.
Take `CCOc1ccccc1C(=O)N1CCC[C@](c2nnnn2CCC(C)C)(N(C)C)C1`: the “% Inhibition” value came to -2% and the Z score is on record as 0.29.
The matching figures for `Cc1cc[n+]2c(-c3ccccc3)cc(-c3ccccc3)nc2c1`: 60% and -11.27.
The matching figures for `CC(C)(C)[C@H]1CCc2c(sc(NC(=O)CN3CCCC3)c2C#N)C1`: 10% and -1.29.
The matching figures for `COc1ccc(-c2cnc3n2CCCC3)cc1`: -23% and 2.75.
Take `Cc1ccc2nc(-c3cnoc3C)cn2c1`: the “% Inhibition” value is 0% and the Z score worked out at 0.04.
In the same order, the values of `COc1nc(NCC[C@H]2CCCCN2C)ncc1F` are 3% and -0.58.
In the same order, the values of `Cc1cc(C(=O)N2CCc3cc4ccc3[C@@H]2c2cccc(c2)OCCCNC(=O)c2cc(ccc2O)O4)n(C)n1` are -11% and 1.41.
In the same order, the values of `CCNC(=O)c1cc(NCCc2nccn2Cc2ccccc2)ccn1` are -9% and 0.95.
As for `CCc1nc(C)c(C(=O)N(C)Cc2csc(-c3ccccc3)n2)s1`, the “% Inhibition” value was -4% and the Z score is recorded as 0.61.
In the case of `Cc1nc(N2CCCC2C(=O)N2CCC(C(O)Cc3ccccc3)CC2)nc2ccccc12` (stereo not given), the “% Inhibition” value is on record as -15% and the Z score stood at 1.71.
In the same order, the values of `O=S(=O)(Cc1ccc(OC(F)(F)F)cc1)Nc1cccnc1-n1cccn1` are 2% and -0.39.
The matching figures for `CCOc1ccc(NC(=O)Cc2c(O)nc3ccccc3c2O)cc1`: -9% and 1.39.
Take `COc1ccc(CNc2nc(-c3nnc(-c4ccccc4)o3)nc3ccccc23)cc1`: the “% Inhibition” value is 55% and the Z score is reported as -10.02.
In the same order, the values of `CCC1=C(c2ccc(C)cc2)S(=O)(=O)N=C1N1CCC(C(=O)NCCN2CCCC[C@@H]2C)CC1` are 53% and -6.49.
In the same order, the values of `CC1(C2CC2)CCN(C(=O)c2csnn2)CC1` are 2% and -0.37.
The matching figures for `C[C@@H](C1CC1)N(C1CC1)S(=O)(=O)c1ccc(F)cc1F`: 84% and -10.78.
As to `CCn1cc(C#N)c(=O)c2cc(F)c(N3CCN(Cc4ccccc4)CC3)cc21`, the “% Inhibition” value is given as 68% and the Z score was -7.22.
For the compound `FC(F)[C@H](NCc1nnc(C2CC2)s1)c1ccccc1`, the “% Inhibition” value is 2% and the Z score was determined as -0.43.
In the same order, the values of `Cc1ccccc1Cn1cnc2c1c(=O)n(C1CCCCC1)c(=O)n2-c1ccccc1Cl` are 70% and -7.57.
`COC(=O)C1CN(C(=O)CCc2cnn(C)c2)CC1c1ccccc1` (stereo not given): the “% Inhibition” value is given as -13% and the Z score is given as 2.28.
Regarding `Cc1c(C(=O)NC2CCN(c3ccc(=O)n(C)n3)CC2)cc(-c2ccc(F)cc2)n1C`, the “% Inhibition” value was found to be -5% and the Z score is 0.6.
In the same order, the values of `CCc1nccc(-c2c(-c3ccccc3)ncn2CCN2CCOCC2)n1` are -6% and 0.83.
Take `O=C(NCCn1c(=O)[nH]c2ccsc2c1=O)c1cc(-c2ccc(F)cc2)c[nH]1`: the “% Inhibition” value is on record as -4% and the Z score is recorded as 0.72.
The matching figures for `Cn1c(C(=O)N2CC[C@H](N)C2)ccc1-c1cccc(Br)c1`: 50% and -7.09.
In the same order, the values of `Cc1cc(=O)[nH]c(-n2nc(C3CC3)cc2NC(=O)C(C)(C)Oc2ccc(Cl)cc2)n1` are 84% and -15.44.
In the case of `C[C@@H](c1cccnc1)N(C)Cc1nc2c(s1)CCC2`, the “% Inhibition” value worked out at -18% and the Z score was 3.45.
`Cc1cc(C)cc(NC(=O)c2c(C)sc3ncnc(N4CCCC4)c23)c1`: the “% Inhibition” value was -2% and the Z score turned out to be 0.31.
On to `OCCOc1cncc(N2CCOC3(CCCCCC3)C2)n1`, for which the “% Inhibition” value is recorded as 8% and the Z score came to -0.67.
In the same order, the values of `O=C(CCn1nc2ccccn2c1=O)Nc1cnccc1Nc1ccc(F)cc1` are -25% and 4.76.
In the same order, the values of `Oc1ccc2ncccc2c1[C@@H](Nc1ccccn1)c1cccc(Br)c1` are 58% and -12.1.
The matching figures for `COc1ccc(C(CO)CNC2[C@@H]3CCC[C@@H]3C2(C)C)cc1` (stereo not given in full): 0% and -0.02.
As for `O=C(NCCc1cn2c(n1)CCCC2)c1cccnc1`, the “% Inhibition” value was determined as -1% and the Z score is reported as 0.23.
The matching figures for `COCCCn1c(NS(=O)(=O)c2ccccc2)c(S(=O)(=O)c2ccc(C)cc2)c2nc3ccccc3nc21`: 43% and -9.12.
The matching figures for `N#Cc1cc(OCC(F)F)nc2ccccc12`: -5% and 0.76.
As for `CC1(C(=O)Nc2n[nH]c3cc(F)ccc23)CC2CCC1O2` (stereo not given), the “% Inhibition” value is recorded as -7% and the Z score worked out at 1.08.
The matching figures for `O=C1CNC(C(=O)N2CCC[C@H]2c2ccncc2)=NN1c1ccccc1`: 3% and -0.62.
Regarding `COc1ccc2c(c1)OC13CCN(C)CC1C2C(C(=O)c1ccccc1OC)C(=O)N3` (stereo not given), the “% Inhibition” value was 58% and the Z score is listed as -6.85.
Regarding `COc1cc(C2N[C@H](C(=O)O)Cc3c2[nH]c2ccccc32)ccc1OCc1ccccc1` (stereo not given in full), the “% Inhibition” value was determined as -3% and the Z score was 0.42.
For the compound `CCc1nccc(CN2CCC[C@H](CS(C)(=O)=O)C2)n1`, the “% Inhibition” value is on record as -20% and the Z score was determined as 2.11.
The matching figures for `CC1CCN(c2nccnc2Oc2ccc(C(=O)NCc3ccccc3Cl)cc2)CC1`: 67% and -10.64.
The matching figures for `COc1cc2c(cc1OC)C(=O)N(Cc1ccccc1)C(=O)C2=O`: -13% and 1.31.
On to `CCCc1c(C(=O)N2CCNc3ncccc32)cnn1C1CCCC1`, for which the “% Inhibition” value was -7% and the Z score is 1.14.
The matching figures for `Cc1ccc(C(=O)C[n+]2cc(-c3ccc(-c4ccccc4)cc3)n(C)c2N)cc1`: 42% and -0.38.
The matching figures for `C1=Cn2nc(/C=C/c3c[nH]c4ccccc34)nc2-c2ccccc2O1`: -30% and 3.55.
The matching figures for `CN(C)c1ccccc1NC(=O)N[C@H]1CCS(=O)(=O)C1`: -11% and 1.66.
As to `CCn1c(CCc2cccc(NC(=O)Nc3ccccc3)c2)nc2ccccc21`, the “% Inhibition” value was 1% and the Z score stood at -0.11.
In the same order, the values of `Cc1cc(O)nc([C@H](C)N(C)CC2CCOCC2)n1` are -12% and 1.59.
In the same order, the values of `O=C(CCC(=O)c1ccc2c(c1)OCCCO2)NCc1ccccc1` are -7% and 1.26.
`Cc1oc(-c2ccn[nH]2)cc1S(=O)(=O)Nc1ccc(F)c(Cl)c1`: the “% Inhibition” value stood at 37% and the Z score is on record as -0.01.
The matching figures for `CCCCNC(=O)N1CC[C@H](c2ccn[nH]2)C1`: -16% and 1.68.
The matching figures for `CC(NCC1COC(C)(C)O1)c1cc(Cl)c(N)c(Cl)c1` (stereo not given): 2% and -0.28.
The matching figures for `Cc1noc(CCCC(=O)N2CCN(C3CCCC3O)CC2)n1` (stereo not given): -26% and 3.
With `CN(Cc1cc2cc(F)ccc2[nH]1)Cc1ccnn1C`, the “% Inhibition” value is reported as -9% and the Z score is recorded as 1.38.
In the same order, the values of `O=C(c1cc(-c2ccco2)n[nH]1)N1CCC(Oc2ccccn2)CC1` are -4% and 0.71.
In the same order, the values of `Cc1cc([C@H](Nc2ccccn2)c2ccccc2)c(NC(=O)c2ccccc2)s1` are 31% and -0.7.
In the same order, the values of `O=C(Nc1c(S(=O)(=O)c2ccccc2)c2nc3ccccc3nc2n1CCc1ccccc1)c1ccc(Cl)cc1` are 101% and -8.88.
Turning to `Cc1cc(NCc2c(C)noc2C)nc(C2CC2)n1`, the “% Inhibition” value is listed as -7% and the Z score is recorded as 1.22.
In the same order, the values of `Cc1cc(N)n(-c2ccc(-c3noc(-c4cc(C(C)C)on4)n3)cc2)n1` are 15% and -3.24.
The matching figures for `O=C(O)CN1CCC[C@H](c2nc(-c3ccccc3)c[nH]2)C1`: -8% and 0.94.
With `O=C(C1CCC(C2CC2)N1)N1CCC2(CCc3ccccc3C2=O)CC1` (stereo not given), the “% Inhibition” value worked out at 1% and the Z score is on record as -0.19.
Take `O=C(CNC(=O)NC1CC1)NCCc1cc(F)cc2c1OCOC2`: the “% Inhibition” value came out at -2% and the Z score was 0.2.
Consider `CC=Cc1ccc(OCC(=O)Nc2cccc(NC(=O)Nc3ccccc3)c2)c(OC)c1`, for which the “% Inhibition” value is given as -7% and the Z score was 0.59.
As for `CC(C)Cn1cccc(C(=O)Nc2cn(C)nc2-c2ccco2)c1=O`, the “% Inhibition” value is reported as -9% and the Z score is 1.12.
In the same order, the values of `O=C(c1ccncc1F)N1CCCC[C@@H]1CCc1ccccn1` are -23% and 2.29.
The matching figures for `CCCC(CCC)C(=O)Nc1ccc(O)cc1C(=O)O`: 40% and -0.25.
In the same order, the values of `COc1ccc(CN2C(=O)c3cc(-c4ccc(OC)cc4)nn3C[C@@]2(C)C(=O)NCc2ccccc2)cc1` are 6% and -0.96.
Consider `CCN(C(=O)COc1cccc(C)c1)[C@H](c1ccc(C)cc1)c1c[nH]c2ccccc12`, for which the “% Inhibition” value worked out at 6% and the Z score is recorded as -0.77.
In the same order, the values of `Cc1ccc2c(NC(=O)NCC3(CO)CCC3)cccc2n1` are -9% and 1.22.
